Laboratory results: PubChem BioAssay
The source made the active and inactive calls. Unless noted, how the calls were made is not given here.

Legend:
[1] = resazurin metabolic signal in HepG2 cells – cell-based, resazurin fluorescence, 24 h, PK04 Diversity Set, profiling panel (AID 1172); settings: HepG2 viability, higher = more signal; further: test concentration not given here
[2] = budding yeast growth changes without added modifier – OD600, strain BY4716, 24 h, basal condition, primary screen (AID 1173); settings: S. cerevisiae BY4716 growth, OD600, 24 h; higher = more signal, called active from +8 up or from −8 down
[3] = viability profiling in MM1S myeloma cells – cell-based, resazurin fluorescence, basal, 24 h, PK04 Diversity Set, profiling panel (AID 1174); settings: higher = more signal, called active from +8 up or from −8 down;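 further: MM1S multiple myeloma cell line; test concentration not given here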
[4] = target: Dihydroorotate dehydrogenase (quinone), mitochondrial (Plasmodium falciparum (isolate 3D7)) (UniProt Q08210); experiment: inhibition of P. falciparum DHODH – biochemical, C-terminal His tag, absorbance 600 nm, primary screen (AID 1175); settings: PfDHODH enzyme, DCIP absorbance 600 nm; higher = more signal, called active from +8 up or from −8 down;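 further: recombinant parasite enzyme with a five histidine tag at its C terminus; test concentration not given here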
[5] = inhibition of PAO1 biofilm formation – strain PAO1, LB-PBS medium, absorbance 600 nm, primary screen (AID 1176); further: test concentration not given here; settings: P. aeruginosa PAO1 growth/biofilm, A600, 12 h; higher = more signal
[6] = growth modulation of vineyard yeast isolate – strain RM11-1a, OD600, basal, 24 h, primary screen (AID 1177);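 further: cultures grown under basal conditions with no added stressor; test concentration not given here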; settings: S. cerevisiae RM11-1a growth, OD600, 24 h; higher = more signal, called active from +8 up or from −8 down
[7] = growth of efflux-deficient E. coli DRC39 – strain DRC39, OD650, 24 h, E. coli filamentation inducers, primary screen (AID 1178);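 further: growth measured as culture turbidity by optical density at 650 nm; test concentration not given here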; settings: E. coli DRC39 acrAB, higher = more signal, called active from +8 up or from −8 down
[8] = growth of efflux-deficient E. coli DRC39 – strain DRC39, OD650, 48 h, E. coli filamentation inducers, primary screen (AID 1179);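 further: screen aims at cell division blockers that make cells filament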; settings: E. coli DRC39 delta-acrAB growth, higher = more signal, called active from +8 up or from −8 down
[9] = viability profiling in RPMI8226 myeloma cells – cell-based, resazurin fluorescence, basal, 24 h, PK04 Diversity Set, profiling panel (AID 1180); settings: higher = more signal;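 further: RPMI8826 multiple myeloma cell line at 5000 cells per well; test concentration not given here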
[10] = target: E3 ubiquitin-protein ligase XIAP (Homo sapiens) (UniProt P98170); experiment: small molecules binding XIAP protein – biophysical, small-molecule microarray, fluorescence 635 nm, primary screen (AID 1181); settings: higher = more signal;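 further: score merges 667 nm emission and signal to noise over triplicate slides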
Chain of E3 ubiquitin-protein ligase XIAP (Homo sapiens) (P98170 whole entry, looked up): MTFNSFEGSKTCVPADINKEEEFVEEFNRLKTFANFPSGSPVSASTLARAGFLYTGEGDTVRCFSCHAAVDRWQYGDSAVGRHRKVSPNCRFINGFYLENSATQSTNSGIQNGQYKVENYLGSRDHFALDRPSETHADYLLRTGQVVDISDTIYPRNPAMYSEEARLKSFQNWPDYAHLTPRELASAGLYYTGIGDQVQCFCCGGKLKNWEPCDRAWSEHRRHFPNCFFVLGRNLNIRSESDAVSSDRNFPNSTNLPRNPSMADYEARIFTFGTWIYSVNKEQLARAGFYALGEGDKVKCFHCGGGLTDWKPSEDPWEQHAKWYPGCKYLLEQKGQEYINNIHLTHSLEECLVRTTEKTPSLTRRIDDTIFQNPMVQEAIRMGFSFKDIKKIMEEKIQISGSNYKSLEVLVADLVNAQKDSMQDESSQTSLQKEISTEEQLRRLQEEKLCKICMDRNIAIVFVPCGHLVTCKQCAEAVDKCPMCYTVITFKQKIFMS

Chain of Dihydroorotate dehydrogenase (quinone), mitochondrial (Plasmodium falciparum (isolate 3D7)) (Q08210 whole entry, looked up): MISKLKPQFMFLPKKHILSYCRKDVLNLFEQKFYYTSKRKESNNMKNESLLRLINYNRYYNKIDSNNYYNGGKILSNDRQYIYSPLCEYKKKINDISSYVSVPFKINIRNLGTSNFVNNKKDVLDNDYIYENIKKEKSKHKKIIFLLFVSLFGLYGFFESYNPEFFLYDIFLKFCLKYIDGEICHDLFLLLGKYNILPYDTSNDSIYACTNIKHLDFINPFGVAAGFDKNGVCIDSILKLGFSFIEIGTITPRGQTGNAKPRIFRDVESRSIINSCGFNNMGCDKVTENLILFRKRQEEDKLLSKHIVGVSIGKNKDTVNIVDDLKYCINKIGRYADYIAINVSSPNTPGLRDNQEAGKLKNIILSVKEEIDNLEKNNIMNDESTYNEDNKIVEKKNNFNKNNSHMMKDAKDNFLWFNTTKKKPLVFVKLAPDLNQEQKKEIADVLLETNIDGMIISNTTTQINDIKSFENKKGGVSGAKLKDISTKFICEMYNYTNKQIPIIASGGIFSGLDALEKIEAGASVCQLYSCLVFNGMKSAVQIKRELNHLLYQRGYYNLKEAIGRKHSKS

Compound	z-score [1]	z-score [2]	z-score [3]	composite z-score [4]	z-score [5]	z-score [6]	z-score [7]	z-score [8]	z-score [9]	composite z-score [10]
Cc1ccccc1C(O)C1C=CC2C(=O)NC(=O)C2N1Nc1ccc(Cl)cc1Cl (stereo not given)	-2.17	-9.05 (active)	-1.03 (inactive)	0.107 (inactive)	1.15 (inactive)	0.251 (inactive)	-0.511 (inactive)	-0.963 (inactive)	-1.25	2.02
COc1cccc(/C=C(\C#N)C(=O)Nc2c(C)n(C)n(-c3ccccc3)c2=O)c1	0.665	-1.81 (inactive)	-1.82 (inactive)	-1.14 (inactive)	0.792 (inactive)	-0.6 (inactive)	0.575 (inactive)	1.15 (inactive)	0.191	0.0775
COCCOC(=O)N1C(=O)[C@@]2(c3cc(C#CCC(C(=O)OC)C(=O)OC)ccc31)[C@H](C(=O)NC[C@H](O)c1ccccc1)[C@H]1C(=O)O[C@H](c3ccccc3)[C@H](c3ccccc3)N1[C@@H]2c1ccc(OCCO)cc1	-0.685	2.05 (inactive)	-0.0535 (inactive)	-0.429 (inactive)	3.49 (inactive)	3.11 (inactive)	0.629 (inactive)	0.453 (inactive)	-0.291	0.0806
O=C(O)[C@H]1C[C@H]2C(=O)N[C@@H](Cc3ccccc3)C(=O)N2[C@H]1c1cccc(OCCO)c1	1.02	-1.46 (inactive)	0.912 (inactive)	-1.98 (inactive)	-0.295 (inactive)	-0.655 (inactive)	-0.688 (inactive)	0.214 (inactive)	0.889	-0.0323
C=C(CCCC)/C(=C/C[C@H](OC(C)=O)c1ccc(OCCO)cc1)c1cc(C(=O)OC)ccc1OC	0.757	-1.06 (inactive)	-0.0396 (inactive)	-0.793 (inactive)	0.825 (inactive)	-0.0587 (inactive)	0.487 (inactive)	0.371 (inactive)	0.621	0.0977
COc1ccc(CCNC(=O)[C@@]2(Cc3ccccc3I)c3ccccc3C(=O)N(Cc3ccccc3Cl)[C@H]2c2ccc(CO)cc2)cc1	-0.0135	-0.564 (inactive)	0.0755 (inactive)	-0.902 (inactive)	0.751 (inactive)	-0.377 (inactive)	-0.432 (inactive)	-0.638 (inactive)	-0.978	0.262
C=C(C(=O)CC[C@@H](OC(=O)c1ccccc1-c1ccccc1C(=O)O)c1ccccc1OCCO)C(C)C	0.942	-2.55 (inactive)	0.132 (inactive)	-1.52 (inactive)	0.743 (inactive)	-0.639 (inactive)	0.475 (inactive)	0.13 (inactive)	0.131	0.209
C=CCC(OC(C)=O)[C@@H]1[C@@H](N(Cc2ccc(-c3cccc(C(F)(F)F)c3)o2)C(=O)Cc2ccc(OC)cc2)c2cc(OCCCO)ccc2N1C(=O)Cc1ccc2ccccc2c1 (stereo not given in full)	-0.43	-0.753 (inactive)	0.0919 (inactive)	1.02 (inactive)	-0.628 (inactive)	0.132 (inactive)	0.532 (inactive)	0.279 (inactive)	-0.224	-0.0286
Cc1ccc(S[C@]2(C(=O)NCc3ccccc3)CC(=O)N(Cc3cc(C(F)(F)F)cc(C(F)(F)F)c3)[C@@H]2c2ccc(CO)cc2I)cc1	1.24	-3.9 (inactive)	-2.82 (inactive)	-0.459 (inactive)	0.0214 (inactive)	-0.741 (inactive)	0.671 (inactive)	0.602 (inactive)	-1.17	-0.0622
COCCOC(=O)N1C(=O)[C@@]2(c3cc(C#CCCO)ccc31)[C@H](c1ccccc1OCCO)N1[C@H](c3ccccc3)[C@H](c3ccccc3)OC(=O)[C@H]1[C@@H]2C(=O)N1CCCCCCC1	0.543	0.971 (inactive)	-0.649 (inactive)	0.495 (inactive)	1.32 (inactive)	2.11 (inactive)	-0.255 (inactive)	0.343 (inactive)	0.484	0.236
COC(=O)[C@@]1(Cc2ccc(OC)cc2)[C@H]2c3cc(C(=O)N4CCCC4)n(Cc4cc(C)n(C)n4)c3C[C@H]2CN1C(=O)c1ccccc1	-0.646	1.1 (inactive)	-2.09 (inactive)	-0.77 (inactive)	-0.222 (inactive)	0.472 (inactive)	-0.145 (inactive)	0.342 (inactive)	-2.11	-0.02
CCOC(=O)C[C@H]1[C@H](OC(=O)c2ccc(-c3ccccc3)cc2)[C@@H](NC(=O)CC(C)C)c2cc(OCCCO)ccc2N1C(=O)c1ccccc1	-0.6	1.28 (inactive)	-0.281 (inactive)	0.88 (inactive)	0.951 (inactive)	0.964 (inactive)	-0.635 (inactive)	-0.776 (inactive)	-0.157	-0.0559
COc1cc(C(O)C2C=CC3C(=O)N(Cc4ccccc4)C(=O)C3N2n2cnnc2)cc(OC)c1OC (stereo not given)	0.462	-0.786 (inactive)	0.129 (inactive)	-1.12 (inactive)	1.6 (inactive)	-1.27 (inactive)	0.904 (inactive)	0.759 (inactive)	0.0011	0.0546
COc1ccc([Si](C)(C)[C@H]2[C@H](CC(=O)N3Cc4ccccc4C[C@H]3CO)O[C@@]3(C(=O)N(Cc4ccc(N5C(=O)c6cccc7cccc5c67)cc4)c4ccccc43)[C@@H]2C)cc1	0.716	0.21 (inactive)	-2 (inactive)	-0.934 (inactive)	1.13 (inactive)	1.77 (inactive)	0.929 (inactive)	0.472 (inactive)	-0.737	-0.063
Cc1ccc(S[C@]2(C(=O)NC(C)C)CC(=O)N(Cc3ccccc3Cl)[C@@H]2c2ccc(CO)cc2)cc1	-0.167	-0.624 (inactive)	-0.514 (inactive)	-0.674 (inactive)	1.52 (inactive)	0.343 (inactive)	-0.332 (inactive)	-0.963 (inactive)	0.351	-0.0072
O=C1[C@@H]2[C@@H](CC(COc3ccccc3)=C3[C@@H](CCc4ccccc4)OB(O)C[C@@H]32)C(=O)N1Cc1ccccc1	-0.665	-1.23 (inactive)	-0.0801 (inactive)	-0.77 (inactive)	0.306 (inactive)	-0.0775 (inactive)	-0.304 (inactive)	-0.915 (inactive)	-0.0577	-0.16
NC(=O)[C@H]1[C@@H]2C(=O)O[C@@H](c3ccccc3)[C@@H](c3ccccc3)N2[C@@H](c2ccc(O)cc2)[C@]12C(=O)Nc1ccc(C#CC3=CCCCC3)cc12	-0.111	0.137 (inactive)	-2.5 (inactive)	-0.146 (inactive)	-0.144 (inactive)	1.76 (inactive)	-0.466 (inactive)	-0.51 (inactive)	-4.76	-0.0773
CN(C)CCCCNC(=O)[C@H]1C[C@H]2C(=O)N[C@@H](CCCC[N+](C)(C)C)C(=O)N2[C@H]1c1ccc(O)cc1	0.351	-0.0503 (inactive)	1.4 (inactive)	-0.308 (inactive)	-1.16 (inactive)	-1.11 (inactive)	0.494 (inactive)	0.56 (inactive)	0.643	-0.0599
C=C(C)C1CCC(C(O)C2C=CC3C(=O)N(C)C(=O)C3N2Nc2cc(OC)c(OC)c(OC)c2)CC1 (stereo not given)	-1.15	0.552 (inactive)	-0.901 (inactive)	-0.896 (inactive)	0.971 (inactive)	0.065 (inactive)	-0.274 (inactive)	-0.379 (inactive)	-1.27	0.153
O=C1OCC=C[C@H]2OC34C=CCN(c5ccc6ccccc6c5)C(=O)[C@H]3N(CCCCCO)C(=O)[C@@H]4[C@@H]12 (stereo not given in full)	-0.658	-0.459 (inactive)	-0.818 (inactive)	0.28 (inactive)	-0.634 (inactive)	0.176 (inactive)	-1.19 (inactive)	-1.3 (inactive)	-0.887	-0.0286
C=C(CCCC)C(=O)CC[C@H](OC(C)=O)c1ccc(OCCO)cc1	0.574	-3.3 (inactive)	-0.464 (inactive)	-0.788 (inactive)	0.0022 (inactive)	-2.33 (inactive)	-0.0158 (inactive)	0.539 (inactive)	-0.939	0.648
[N-]=[N+]=Nc1ccccc1C[C@]1(C(=O)O)N=C(c2ccc(OCCCO)cc2)O[C@H]1c1ccccc1	-0.0033	-1.77 (inactive)	-1.1 (inactive)	0.502 (inactive)	0.258 (inactive)	-0.1 (inactive)	-0.115 (inactive)	-0.0225 (inactive)	-0.954	-0.0562
CO[C@H]1O[C@H](CO)[C@@H](OC(=O)CCc2ccccc2)[C@H](OC(=O)c2cc3ccccc3[nH]2)[C@H]1OC(=O)c1cc2ccccc2[nH]1	-1.4	-1.14 (inactive)	-2.09 (inactive)	-1.62 (inactive)	1.38 (inactive)	0.033 (inactive)	0.367 (inactive)	1.2 (inactive)	-2.49	-0.156
